IMPase Li cell = cell-permeable IMPase inhibitors with lithium potentiation | CHO-M1 cells, IP1 TR-FRET (IP-One), carbachol + lithium | Potency, µM (doses to about 59.4 µM), for the others: at the highest dose activity, negative = IMPase inhibition, actives largely listed as inhibitors | 0.35% of 210,000 active;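 further: IP1 builds up when IMPase is blocked and the TR-FRET signal falls; potency means the concentration at half of the fitted maximal effect; plate controls were basal vehicle for no effect and high inhibitor control for full effect; nearly all actives have a fitted effect of over 50% in size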
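Lithium-sensitised IP1 accumulation assay; M1-expressing CHO cells treated 30 min at 37C with compound. Competitive antibody detection by time-resolved FRET followed a 10 min room-temperature lysis step.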
IMPase inh = membrane-permeable compound that blocks inositol monophosphatase | P97697 | CHO-M1 cells, IP1 accumulation, HTRF TR-FRET ratio | inhibition (IP1 accumulation), % at 46.1 µM | 120,000 tested, under 10 active; active means well fitted curve in the direction sought with a large enough effect in the signal ratio, not every such curve was filed as active; inconclusive means small, poorly fitted or top-dose-only effect, or a change in a side signal; inactive means no such curve, though single readings can be large or run the other way; the % refers to the signal ratio;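 further: cells stimulated with carbachol in lithium chloride buffer; plate controls were DMSO basal wells for no effect and reference inhibitor wells for full effect; higher means more IMPase inhibition seen as more IP1 and lower FRET ratio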
Target sequence (P97697 whole entry, looked up): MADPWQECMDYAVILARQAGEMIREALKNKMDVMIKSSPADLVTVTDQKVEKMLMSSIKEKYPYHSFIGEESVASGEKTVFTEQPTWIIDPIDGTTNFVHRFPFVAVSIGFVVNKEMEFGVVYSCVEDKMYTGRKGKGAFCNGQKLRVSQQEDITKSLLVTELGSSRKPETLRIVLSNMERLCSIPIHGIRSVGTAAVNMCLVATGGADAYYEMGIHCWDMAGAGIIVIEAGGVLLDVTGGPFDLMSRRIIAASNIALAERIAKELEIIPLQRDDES
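Seeded CHO-M1 cells were dosed with compound at up to 46 uM, stimulated with carbachol for 30 min, then lysed in IP-One detection reagents. Higher IP1 lowers the TR-FRET signal.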
ALDH1A1 inh = inhibitors of human aldehyde dehydrogenase 1A1. AID 1030. P00352. Potency, µM (series often up to 75.3 µM), without a hit: top-dose activity, negative = inhibition, usual class: inhibitors. Purified ALDH1A1, NADH fluorescence, propionaldehyde substrate. 7.3% of 220,000 active; active means well fitted inhibition curve with a large enough effect, not every such curve was filed as active; inconclusive means small, poorly fitted or top-dose-only effect, or another doubt; inactive means no such curve, though single readings can be large or run the other way;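 further: potency means the concentration at half of the fitted maximal effect; plate controls were no enzyme wells and a reference inhibitor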
12-hLO inh = blocks human 12-lipoxygenase activity; P18054; purified 12-hLO, xylenol orange hydroperoxide absorbance; Potency, µM (highest dose often 57.1 µM), without a hit: at the top dose activity change, negative = inhibition, most hits filed as inhibitors; 0.12% of 150,000 active; AID 1452; further: potency means the concentration at half of the fitted maximal effect; nearly all actives have a fitted effect of over 55% in size
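Xylenol orange chromogenic assay: hydroperoxide from 12hLO oxidises Fe(II), giving red-shifted Fe(III)-XO absorbance. Conditions: 150 nM enzyme, 40 uM arachidonic acid, 25 mM Hepes pH 7.0, 0.01% Triton X-100, 30 min, room temperature.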
HPGD block = blocks human HPGD enzyme activity; Potency, µM, for the others: top-dose activity change, negative = inhibition, most hits filed as inhibitors; P15428; 4.3% of 150,000 active; purified HPGD, NADH fluorescence kinetic, PGE2 substrate; active means well fitted inhibition curve with a large enough effect, not every such curve was filed as active; inconclusive means small, poorly fitted or top-dose-only effect, or another doubt; inactive means no such curve, though single readings can be large or run the other way; further: potency means the concentration at half of the fitted maximal effect
Target sequence (P15428 whole entry, looked up): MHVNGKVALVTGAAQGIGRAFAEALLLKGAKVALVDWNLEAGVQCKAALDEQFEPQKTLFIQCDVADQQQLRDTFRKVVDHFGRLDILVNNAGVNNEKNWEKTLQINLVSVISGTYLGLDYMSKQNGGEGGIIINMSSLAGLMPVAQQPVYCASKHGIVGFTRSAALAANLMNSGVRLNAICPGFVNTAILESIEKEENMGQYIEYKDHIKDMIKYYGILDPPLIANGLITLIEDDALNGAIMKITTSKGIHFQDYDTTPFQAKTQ
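20 nM HPGD preincubated 15 min at room temperature with compound in 50 mM Tris-HCl pH 8, 0.01% Tween 20. Started with 1 mM NAD+ and 30 uM prostaglandin E2; NADH fluorescence (360/450 nm) read 5 times over 30-s intervals, last minus first.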
PNC inhibitor = blocks assembly of the perinucleolar compartment; AID 2417; activity change (PNC), negative = inhibition, % at 10 µM; PC3M PTB-GFP, PNC prevalence imaging, 16 h; stronger effect = lower value; 3.1% of 140,000 active;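 active means readout at or below -70, meaning at least 70% loss of cells showing the perinucleolar compartment, a nuclear body marking cancer cells; inconclusive means readout between -30 and a set limit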;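 further: plate controls were DMSO wells for no effect and camptothecin positive control wells for full effect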
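Compounds are pinned in duplicate onto adhered PC3M cells stably expressing GFP-tagged PTB and incubated 16 h at 37 C. Cells are then fixed, nuclei stained with Hoechst, and PNC-positive cells counted.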
Numbers without * were called inactive; [ ] = dose if it differs, or a comment. This is a sample that favours compounds with a hit; in the whole collection about 11% have one here. Unless noted, the call rests on the fitted dose curve; in most records, active means well fitted curve in the direction sought with a large enough effect; inconclusive means small, poorly fitted or top-dose-only effect, or another doubt; inactive means no such curve, though single readings can be large; an effect the other way counts as inactive or inconclusive. Unless noted, on the % scale 0 is the no-effect control and ±100 the full control effect.

For O=C(Nc1ccc(N2C(=O)C3C4C=CC(C4)C3C2=O)cc1)Nc1cccnc1 (centres undefined) the results were IMPase Li cell 16%[38.3 µM], IMPase inh -2, ALDH1A1 inh inconclusive, 12-hLO inh -2%, HPGD block 18µM* and PNC inhibitor -25.
`CCC1=C2CC[C@H]3C(=O)N(C)C(=O)[C@H]3[C@H]2[C@@]2(Cc3ccccc3)C(=NCC3CC3)OC(=O)N2C1=O` gave IMPase Li cell -5%, ALDH1A1 inh inconclusive, 12-hLO inh -1% and HPGD block -5%.
For N#Cc1cccc(NC(=O)N2CC[C@@]3(CCCN(S(=O)(=O)c4ccccc4)C3)C2)c1 the results were IMPase Li cell 3%, ALDH1A1 inh -1%, 12-hLO inh -5% and HPGD block -6%.
`Cc1oc(-c2ccccc2Cl)cc1-c1nn2c(-c3ccco3)nnc2s1` gave IMPase Li cell 7%[38.3 µM], IMPase inh 2, ALDH1A1 inh -5%, 12-hLO inh -6%, HPGD block -14% and PNC inhibitor inconclusive.
Screening CCOC(=O)Cc1csc(SCC(=O)Nc2sc3c(c2C(N)=O)CCC3)n1 returned IMPase Li cell 0%[38.3 µM], IMPase inh -9, ALDH1A1 inh inconclusive, 12-hLO inh -13%, HPGD block 18µM* and PNC inhibitor -4.
CC1CCN(c2nncc3ccccc23)CC1 was read as IMPase Li cell -7%[38.3 µM], IMPase inh inconclusive, ALDH1A1 inh -3%, 12-hLO inh -4%, HPGD block -5% and PNC inhibitor -93*.
For CCN(CCN(C)C)C(=O)c1ccc2c(c1NCCO)C(=O)c1ccccc1C2=O the results were IMPase Li cell 63% and ALDH1A1 inh 14µM*.
Cc1cc(C=C2C(=O)c3ccccc3C2=O)c(C)n1-c1cccc(C(=O)O)c1 was read as IMPase Li cell 4% and ALDH1A1 inh 10µM*.
CCOc1ccc(NC(=O)Nc2cc3c(cc2N2CCCCC2)n(C)c(=O)n3C)cc1 was read as IMPase inh 18.
For O=C(Nc1ccccc1)c1ccccc1N=Cc1cccc(O)c1 the results were IMPase Li cell 6% and ALDH1A1 inh inconclusive.
Screening Cc1nnc2c3ccccc3nc(N3CCN(c4ccccc4)CC3)n12 returned IMPase inh 6.
For N#CC1=C(N)NC(SCc2ccccc2)=C(C#N)C12CCCC2 the results were IMPase Li cell 1%, ALDH1A1 inh 25µM*, 12-hLO inh -27%, HPGD block inconclusive and PNC inhibitor -113*.
COc1ccc(N(CC(=O)NCCc2ccccc2)S(=O)(=O)c2ccc(OC)c(OC)c2)cc1 was read as IMPase inh -14.
Cc1nc(SCC(=O)c2cc3ccccc3oc2=O)c(C#N)c(-c2ccccc2)c1C(=O)Nc1ccccc1 was read as IMPase Li cell -9%, IMPase inh -2, ALDH1A1 inh -19%, 12-hLO inh -4%, HPGD block -15% and PNC inhibitor 8.
`COc1ccc(NC2c3ncccc3C(=O)N2Cc2cccs2)cc1` (centres undefined) gave IMPase Li cell 11% and ALDH1A1 inh 3.2µM*.
COc1ccc2c(C(=O)CN3CCN(c4ccccc4)CC3)c[nH]c2c1 was read as IMPase Li cell 30%[38.3 µM], IMPase inh -7, ALDH1A1 inh -6%, 12-hLO inh 0%, HPGD block -9% and PNC inhibitor -22.
Screening Cc1sc2nc(C3CC3)nc(SCC(=O)N3c4ccccc4CC3C)c2c1C (centres undefined) returned IMPase Li cell 5%[38.3 µM], IMPase inh inconclusive, ALDH1A1 inh inconclusive, 12-hLO inh -4%, HPGD block -14% and PNC inhibitor -108*.
CCCCCCCC1=Cc2ccccc2C(C(C(C)=O)C(=O)OC)N1C(=O)OC (centres undefined) was read as IMPase Li cell 4%, ALDH1A1 inh -7%[13.5 µM], 12-hLO inh -19%[11.4 µM] and HPGD block -3%.
`COc1ccc2oc(-c3ccccc3)c(OC)c(=O)c2c1` gave IMPase Li cell 22%, IMPase inh -9, ALDH1A1 inh inconclusive, 12-hLO inh -5% and HPGD block inconclusive.
CC(=O)c1cccc(NC(=O)Cc2ccc3c(c2)CCCC3)c1 was read as IMPase Li cell 16%[38.3 µM], IMPase inh 0, ALDH1A1 inh 13µM*, 12-hLO inh -26%, HPGD block 25µM* and PNC inhibitor -9.
For Cc1ccc(O)c(C(=O)c2cc(C#N)c(=O)n(-c3nccs3)c2)c1 the results were IMPase Li cell 13% and ALDH1A1 inh 8.9µM*.
For C[C@]12C[C@@](C)(C=C1/C=C/c1ccccc1)C(=O)C[C@H]2c1ccccc1 the results were IMPase Li cell 12%, ALDH1A1 inh 6%, 12-hLO inh 0% and HPGD block -4%.
`COc1ccccc1NC(=O)C1=C(C)Nc2nc(-c3ccco3)nn2C1c1ccccc1F` (centres undefined) gave IMPase inh 4.
CCCCN=Cc1c(C)[nH]n(-c2ccccc2)c1=S was read as IMPase Li cell -5% and ALDH1A1 inh 28µM*.
[N-]=C=C1C(=S)NC(=O)[C@H]([n+]2ccccc2)[C@H]1c1ccc(Cl)cc1 was read as ALDH1A1 inh 14µM*.
Screening Cn1nnc2cc(C(=O)N3CCCCCC3)ccc21 returned IMPase Li cell 2%, ALDH1A1 inh 1%, 12-hLO inh -6%, HPGD block 3.2µM* and PNC inhibitor inconclusive.
For CN(C)Cc1ccccc1-c1nc(N(C)Cc2ccco2)c2ccccc2n1 the results were IMPase Li cell 17%, ALDH1A1 inh -7%, 12-hLO inh -4% and HPGD block -13%.
Cc1ccc(NC(=O)Cn2cnc3c(nnn3Cc3ccc(F)cc3)c2=O)cc1 was read as IMPase Li cell 0% and ALDH1A1 inh 14%.
For COC(=O)c1sc(N)c(C(=O)OC)c1COC(=O)C1CC(=O)N(Cc2ccco2)C1 (centres undefined) the results were IMPase Li cell 29%[38.3 µM], IMPase inh -2, ALDH1A1 inh inconclusive, 12-hLO inh 6%, HPGD block inconclusive and PNC inhibitor 24.
For O=S(=O)(c1ccccc1)c1nc(-c2ccccc2)oc1NCc1cccnc1 the results were IMPase Li cell -17%[38.3 µM], IMPase inh 1, ALDH1A1 inh 25µM*, 12-hLO inh 0%, HPGD block -18% and PNC inhibitor inconclusive.
CC1=Nc2cc(C(=O)N3CCCCC3)ccc2Sc2ccc(C)cc21 was read as IMPase inh 10.

Source: PubChem (National Center for Advancing Translational Sciences (NCATS))
